Compound activity: PubChem, several laboratories
This is a sample that favours compounds with a hit; in the whole collection about 1.4% have one here.
MEX-5 binding – MEX-5 zinc finger RNA-binding disruptors – biochemical, C. elegans, fluorescence polarization, MLPCN library, primary screen | MEX-5/FITC-TCR2 RNA binding; stronger effect = lower value | activity score (negative = inhibition of binding), % at 10 µM | 0.38% of 300,000 active | AID 1832, 2009;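 active = inhibition past about -25% in most replicates, and total fluorescence under double the plate's negative control median, limit read from the data; inconclusive = replicates evenly split on the limit, or fluorescence at least double controls; inactive = too little inhibition in most replicates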
Bcl-xL primary – inhibitors of human Bcl-xL, primary screen, biochemical, fluorescence polarization, HTS; AID 2129, 2009; inhibition, % at 10.9 µM; 0.7% of 320,000 active; GST-Bcl-xL / FITC-Bim BH3 peptide fluorescence polarization;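 active = inhibition above the mean of all tested compounds plus 3 SD, cutoff set per campaign, cut at about 30% in these data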;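 also: inhibitors lower millipolarization by displacing the labeled peptide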
Target sequence (Q07817 whole entry, looked up): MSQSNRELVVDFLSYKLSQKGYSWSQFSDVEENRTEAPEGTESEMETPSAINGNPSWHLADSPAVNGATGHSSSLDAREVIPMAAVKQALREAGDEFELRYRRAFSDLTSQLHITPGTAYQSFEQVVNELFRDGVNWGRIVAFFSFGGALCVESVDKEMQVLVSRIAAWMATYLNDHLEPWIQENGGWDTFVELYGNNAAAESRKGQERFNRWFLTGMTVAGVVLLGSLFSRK
MCL1 BIM primary – inhibitors of MCL1 binding to BIM-BH3, primary screen, biochemical, fluorescence polarization | Induced myeloid leukemia cell differentiation protein Mcl-1 (Homo sapiens), Q07820 | GST-MCL1 / FITC-Bim-BH3 fluorescence polarization | inhibition, % at 10.9 µM | 0.68% of 320,000 active;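 active = inhibition above the mean inhibition of all tested compounds plus 3 SD, set per campaign, cut at about 40% in these data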;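 also: higher means more loss of mP so more displacement of Bim peptide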
eLon inh – inhibitors of E. coli Lon protease, primary screen, biochemical, fluorescence polarization; P0A9M0; purified E. coli Lon protease; inhibition, % at 7.94 µM; 0.42% of 360,000 active; AID 602123, 2011; in the data active = inhibition above about 13%, passing the limit was not always enough
GLD-1 RNA inh – GLD-1/TGE RNA complex disruptors, primary screen, biochemical, fluorescence polarization; Female germline-specific tumor suppressor gld-1 (Caenorhabditis elegans), Q17339; inhibition, % at 5.96 µM; 0.44% of 320,000 active; purified GLD-1 + fluorescein TGE RNA; AID 2280, 2010;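 active = percent inhibition above a per-plate cutoff, the plate mean of test compounds plus 3 SD, cut at about 30% in these data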
EBV gp42 block – Epstein-Barr virus gp42 inhibitors, primary screen, biochemical, uHTS, fluorescence polarization. Glycoprotein 42 (Epstein-Barr virus (strain AG876)), Q1HVG2. Fluorescence polarization binding assay, mP read-out. inhibition, % (tested at 21.74 µM). 0.42% of 220,000 active; in the data active = inhibition above about 50%
Target sequence (Q1HVG2 whole entry, looked up): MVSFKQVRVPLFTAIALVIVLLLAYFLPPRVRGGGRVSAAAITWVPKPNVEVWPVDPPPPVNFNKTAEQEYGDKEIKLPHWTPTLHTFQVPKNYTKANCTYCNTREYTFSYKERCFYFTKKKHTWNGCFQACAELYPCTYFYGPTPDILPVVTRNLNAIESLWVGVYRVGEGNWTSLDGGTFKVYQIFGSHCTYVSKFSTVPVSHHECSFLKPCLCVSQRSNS
BCLXL inh confirm – Bcl-xL inhibitors blocking Bim BH3 binding, confirmation, counter-screen for MCL1 inhibitor project, biochemical, fluorescence polarization; shares compounds with MCL1 BIM primary; GST-Bcl-xL / FITC-Bim BH3 peptide FP binding; inhibition, % at 10.9 µM; 54% of 1,700 active; AID 2166, 2009;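 active = inhibition above a cutoff equal to the mean inhibition of all tested compounds plus 3 SD, cut at about 30% in these data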
MCL1 inh confirm – inhibitors of MCL1 binding to BIM-BH3, confirmation, biochemical, fluorescence polarization, triplicate; shares compounds with MCL1 BIM primary; inhibition, % at 10.9 µM; AID 2168, 2009; GST-MCL1 / FITC-Bim-BH3 fluorescence polarization; 61% of 1,700 active;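 active = inhibition above the average of all tested compounds plus 3 SD, cut at about 40% in these data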
GLD1 RNA confirm – GLD-1/TGE RNA binding inhibitors, retest, confirmation, biochemical, fluorescence polarization, triplicate; shares compounds with GLD-1 RNA inh; GLD-1/FL-TGE RNA fluorescence polarization; inhibition, % at 5.96 µM; 10% of 550 active; AID 2459, 2010;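 active = average inhibition across triplicates above the hit cutoff set in the primary screen, cut at about 32% in these data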
eLon confirm – E. coli Lon protease inhibitor retest, confirmation, biochemical, fluorescence polarization; shares compounds with eLon inh; purified E. coli Lon; inhibition, % at 7.94 µM; 31% of 1,400 active; in the data active = inhibition above about 16%
Large screens that a line does not name were inactive (follow-up assays come after a bar, where shown).

O=c1[nH]c2c(s1)C=Nc1ccccc1N2	MEX-5 binding -72, Bcl-xL primary 178, MCL1 BIM primary active, eLon inh 114, GLD-1 RNA inh 144, EBV gp42 block 119 | BCLXL inh confirm 118 | MCL1 inh confirm 152 | eLon confirm 149
CCOC(=O)c1cc2c(=O)n3ccccc3nc2n(CCOC)c1=NC(=O)c1ccncc1	none
CSc1ccc(C2Nc3cccc4cccc(c34)N2)cc1	none (no result: EBV gp42 block)
CN(C)/C=C1\C=C2C(=O)c3ccccc3N2C1=O	Bcl-xL primary 109, MCL1 BIM primary 116, eLon inh 93, GLD-1 RNA inh 91 (no result: MEX-5 binding) | BCLXL inh confirm 115 | MCL1 inh confirm 121 | eLon confirm inactive
COc1cc(-c2cc(=O)c3ccc(O)cc3o2)cc(OC)c1OC	none (no result: MEX-5 binding, Bcl-xL primary, MCL1 BIM primary, GLD-1 RNA inh, EBV gp42 block)
CSc1ccc(C2C(C(=O)c3ccco3)=C(O)C(=O)N2c2nnc(SC)s2)cc1 (stereo not given)	MEX-5 binding -59, Bcl-xL primary 111, MCL1 BIM primary 93, eLon inh 41, GLD-1 RNA inh 93 (no result: EBV gp42 block) | BCLXL inh confirm 143 | MCL1 inh confirm 168 | eLon confirm 49
OC(c1cc(F)cc(Cl)c1)c1ncc(-c2ccc(Cl)cc2)[nH]1 (stereo not given)	none (no result: MEX-5 binding, Bcl-xL primary, MCL1 BIM primary, GLD-1 RNA inh, EBV gp42 block)
Cc1cc[n+](-c2[nH]c(=O)sc2/C=N/NC([S-])=Nc2ccccc2)cc1C	Bcl-xL primary 129, MCL1 BIM primary 163, eLon inh 95, GLD-1 RNA inh 131, EBV gp42 block 64 | BCLXL inh confirm 104 | MCL1 inh confirm 149 | eLon confirm 33
COc1cccc(C2C3CN(C)CC=C3C(C#N)=C(N)C2(C#N)C#N)c1OC (stereo not given)	MEX-5 binding -67, Bcl-xL primary 116, MCL1 BIM primary 135, eLon inh 53, GLD-1 RNA inh 78, EBV gp42 block 78 | BCLXL inh confirm 77 | MCL1 inh confirm 97 | eLon confirm 16
O=C(O)COc1ccccc1/C=N/Nc1ccc(S(=O)(=O)Nc2ccc(Cl)cc2)cc1[N+](=O)[O-]	none
CCCN1C(=O)/C(=c2\sc3nc(=O)c(Cc4ccc(C)cc4)nn3c2=O)c2ccccc21	none
Cc1ccc(NC(=O)CC2SC3=NCCCN3C2=O)c(C)c1 (stereo not given)	Bcl-xL primary 110, MCL1 BIM primary 112, eLon inh 64, GLD-1 RNA inh 82 | BCLXL inh confirm 51 | MCL1 inh confirm 56 | eLon confirm 17
Cc1ccc(C(=O)N2CCCN(c3nc4cc5c(cc4cc3C#N)OCO5)CC2)cc1	Bcl-xL primary 87, MCL1 BIM primary 98, eLon inh 73, GLD-1 RNA inh 58 (no result: EBV gp42 block) | BCLXL inh confirm inactive | MCL1 inh confirm inactive | eLon confirm inactive
CCOc1ccc(S(=O)(=O)N2CCCCC2)cc1NC(=O)Cc1cc(OC)c(OC)c(OC)c1	none (no result: MEX-5 binding, Bcl-xL primary, MCL1 BIM primary, GLD-1 RNA inh, EBV gp42 block)
Nc1nnnn1/N=C/c1cc(Cl)cc(Cl)c1O	Bcl-xL primary 109, MCL1 BIM primary 133, eLon inh 49, GLD-1 RNA inh 78 (no result: EBV gp42 block) | BCLXL inh confirm 134 | MCL1 inh confirm 148 | eLon confirm 73
COc1c(O)cccc1[C@H](O)C1CCN(CCc2ccc(F)cc2)CC1	MEX-5 binding -39, Bcl-xL primary 50, MCL1 BIM primary 56, eLon inh 71, GLD-1 RNA inh 66 (no result: EBV gp42 block) | BCLXL inh confirm 56 | MCL1 inh confirm 60 | eLon confirm inactive
O=C1C=C(Nc2ccccc2O)c2ccccc2C1=O	Bcl-xL primary 83, MCL1 BIM primary 100, eLon inh 43, GLD-1 RNA inh 99 | BCLXL inh confirm inactive | MCL1 inh confirm inactive | eLon confirm inactive
COc1cc(NC(=O)COc2cccc3c2OC(C)(C)C3)cc(OC)c1OC	none (no result: MEX-5 binding, EBV gp42 block)
Cc1ccsc1C1C=C(c2cccc(Br)c2)Nc2ncnn21 (stereo not given)	Bcl-xL primary 110, MCL1 BIM primary 118, eLon inh 60, GLD-1 RNA inh 92, EBV gp42 block 94 | BCLXL inh confirm 71 | MCL1 inh confirm 83 | eLon confirm 66
CC1Cc2nc(SCC(=O)NCC3CCCO3)n(-c3ccccc3)c(=O)c2S1 (stereo not given)	none (no result: MEX-5 binding, Bcl-xL primary, MCL1 BIM primary, GLD-1 RNA inh, EBV gp42 block)
C=CCOc1cccc(C2C(C(=O)c3ccc(C)o3)=C(O)C(=O)N2c2nccs2)c1 (stereo not given)	MEX-5 binding -49, Bcl-xL primary 144, MCL1 BIM primary 162, eLon inh 55, GLD-1 RNA inh 130, EBV gp42 block 179 | BCLXL inh confirm 137 | MCL1 inh confirm 162 | eLon confirm 126
CC(=O)Nc1ccc(S(=O)(=O)N2CCN(C(=O)C3COc4ccccc4O3)CC2)cc1 (stereo not given)	none (no result: EBV gp42 block)
CCOc1ncccc1C(=O)Nc1cccc(-n2cnnn2)c1C	none (no result: MEX-5 binding, Bcl-xL primary, MCL1 BIM primary, EBV gp42 block)
CC(C)(C)c1cc[n+](-c2[nH]c(=O)sc2/C=N/NC([S-])=Nc2ccccc2)cc1	MEX-5 binding inconclusive, Bcl-xL primary 177, MCL1 BIM primary 197, eLon inh 165, GLD-1 RNA inh 160, EBV gp42 block 117 | BCLXL inh confirm 161 | MCL1 inh confirm 189 | eLon confirm 71
COC(=O)c1c(C)c2c(C)cc3ccccn3c-2c1C(=O)OC	Bcl-xL primary 51, MCL1 BIM primary 51, eLon inh 45, GLD-1 RNA inh 33 | BCLXL inh confirm 60 | MCL1 inh confirm 74 | GLD1 RNA confirm inactive | eLon confirm inactive
Cc1ccc(NC2=Nc3ccccc3CC2)cc1	none
